Values joined by “and” are separate entries in the source; they are usually repeats but may differ in a detail not shown here. Equal values may be shown once. Among all 5,500 compounds or so, about 2,000 (36%) were called active. Roughly 18% stayed inconclusive and do not appear here. The list shows a part of the results. A number with no mark means an inactive call. Cut-off read from the data, not from the text of the source: active = normalized growth mostly below about 0.91 (no sharp cut-off); inconclusive = no clear call, values can overlap the other calls; inactive = mostly above about 0.92.
Assay: chemical genetic growth profiling, strain panel (AID 1159580);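 note: tested at 20 µM; growth read once vehicle control cultures reached saturation at 30 °C; 1 = growth at the plate median or of vehicle wells; lower values mean less growth of the strain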
Details: S. cerevisiae deletion strains, growth OD

Question: With `ClC(Cl)=C(c1ccc(Cl)cc1)c1ccc(Cl)cc1` as the compound, how does the normalized growth (locus YAL013W, strain DEP1, active compounds read low) read?
Answer: 0.976

Question: And the normalized growth (locus YAL021C, strain ccr4, active compounds read low)?
Answer: 0.995

Question: What about the normalized growth (locus YAL026C, strain drs2, active compounds read low) of the same compound?
Answer: 0.999

Question: And the normalized growth (locus YAL030W, strain snc1, active compounds read low)?
Answer: 0.982

Question: And the normalized growth (locus YBL061C, strain skt5, active compounds read low)?
Answer: 0.985

Question: And the normalized growth (locus YBR009C, strain hhf1, active compounds read low)?
Answer: 0.987

Question: What about the normalized growth (locus YBR021W, strain FUR4, active compounds read low) of the same compound?
Answer: 1

Question: And the normalized growth (locus YBR023C, strain chs3, active compounds read low)?
Answer: 0.983

Question: What about the normalized growth (locus YBR171W, strain sec66, active compounds read low) of the same compound?
Answer: 0.986

Question: And the normalized growth (locus YBR229C, strain ROT2, active compounds read low)?
Answer: 0.957

Question: What about the normalized growth (locus YBR231C, strain swc5, active compounds read low) of the same compound?
Answer: 0.976

Question: And the normalized growth (locus YBR279W, strain paf1, active compounds read low)?
Answer: 0.994

Question: And the normalized growth (locus YCL011C, strain gbp2, active compounds read low)?
Answer: 1

Question: And the normalized growth (locus YCL016C, strain dcc1, active compounds read low)?
Answer: 0.993

Question: And the normalized growth (locus YCL029C, strain bik1, active compounds read low)?
Answer: 0.941

Question: And the normalized growth (locus YCL061C, strain MRC1, active compounds read low)?
Answer: 0.983

Question: What about the normalized growth (locus YCL069W, strain vba3, active compounds read low) of the same compound?
Answer: 0.995

Question: What about the normalized growth (locus YCR088W, strain abp1, active compounds read low) of the same compound?
Answer: 0.998

Question: And the normalized growth (locus YDL005C, strain med2, active compounds read low)?
Answer: 0.979

Question: And the normalized growth (locus YDL035C, strain GPR1, active compounds read low)?
Answer: 0.971

Question: What about the normalized growth (locus YDL040C, strain nat1, active compounds read low) of the same compound?
Answer: 0.994

Question: And the normalized growth (locus YDL074C, strain BRE1, active compounds read low)?
Answer: 1.04

Question: What about the normalized growth (locus YDL101C, strain DUN1, active compounds read low) of the same compound?
Answer: 0.948

Question: And the normalized growth (locus YDL134C, strain PPH21, active compounds read low)?
Answer: 0.967

Question: And the normalized growth (locus YDL185W, strain tfp1, active compounds read low)?
Answer: 0.964

Question: What about the normalized growth (locus YDL192W, strain arf1, active compounds read low) of the same compound?
Answer: 0.958

Question: And the normalized growth (locus YDR001C, strain nth1, active compounds read low)?
Answer: 0.998

Question: What about the normalized growth (locus YDR069C, strain doa4, active compounds read low) of the same compound?
Answer: 0.985

Question: What about the normalized growth (locus YDR101C, strain arx1, active compounds read low) of the same compound?
Answer: 0.963

Question: And the normalized growth (locus YDR137W, strain rgp1, active compounds read low)?
Answer: 1.04

Question: And the normalized growth (locus YDR150W, strain NUM1, active compounds read low)?
Answer: 0.945

Question: What about the normalized growth (locus YDR159W, strain sac3, active compounds read low) of the same compound?
Answer: 0.986

Question: What about the normalized growth (locus YDR162C, strain NBP2, active compounds read low) of the same compound?
Answer: 0.95

Question: And the normalized growth (locus YDR195W, strain ref2)?
Answer: 1

Question: What about the normalized growth (locus YDR297W, strain sur2, active compounds read low) of the same compound?
Answer: 0.995

Question: What about the normalized growth (locus YDR318W, strain mcm21, active compounds read low) of the same compound?
Answer: 0.961

Question: And the normalized growth (locus YDR334W, strain swr1, active compounds read low)?
Answer: 0.986

Question: And the normalized growth (locus YDR335W, strain msn5, active compounds read low)?
Answer: 0.992

Question: What about the normalized growth (locus YDR388W, active compounds read low) of the same compound?
Answer: 0.949

Question: What about the normalized growth (locus YDR392W, strain spt3, active compounds read low) of the same compound?
Answer: 0.967

Question: And the normalized growth (locus YDR502C, strain sam2, active compounds read low)?
Answer: 0.95

Question: And the normalized growth (locus YEL003W, strain gim4, active compounds read low)?
Answer: 0.997

Question: What about the normalized growth (locus YEL037C, strain rad23, active compounds read low) of the same compound?
Answer: 1.01

Question: What about the normalized growth (locus YEL061C, strain CIN8 (second series), active compounds read low) of the same compound?
Answer: 0.996

Question: And the normalized growth (locus YEL061C, strain CIN8, active compounds read low)?
Answer: 0.966

Question: And the normalized growth (locus YER015W, strain faa2, active compounds read low)?
Answer: 0.983

Question: And the normalized growth (locus YER016W, strain bim1, active compounds read low)?
Answer: 1

Question: And the normalized growth (locus YER110C, active compounds read low)?
Answer: 0.946

Question: And the normalized growth (locus YER111C, strain swi4, active compounds read low)?
Answer: 0.991

Question: What about the normalized growth (locus YER155C, strain BEM2 (second series), active compounds read low) of the same compound?
Answer: 0.983

Question: And the normalized growth (locus YER155C, strain BEM2, active compounds read low)?
Answer: 0.927

Question: What about the normalized growth (locus YER167W, strain BCK2, active compounds read low) of the same compound?
Answer: 0.887 (active)

Question: What about the normalized growth (locus YFR010W, strain ubp6, active compounds read low) of the same compound?
Answer: 0.989

Question: And the normalized growth (locus YGL078C, strain dbp3, active compounds read low)?
Answer: 0.951

Question: What about the normalized growth (locus YGL086W, strain mad1, active compounds read low) of the same compound?
Answer: 0.955

Question: What about the normalized growth (locus YGL167C, strain pmr1, active compounds read low) of the same compound?
Answer: 0.994

Question: And the normalized growth (locus YGL173C, strain kem1, active compounds read low)?
Answer: 0.994

Question: And the normalized growth (locus YGL227W, strain vid30, active compounds read low)?
Answer: 0.995

Question: And the normalized growth (locus YGL240W, strain doc1, active compounds read low)?
Answer: 0.991

Question: And the normalized growth (locus YGL248W, strain PDE1, active compounds read low)?
Answer: 0.959

Question: And the normalized growth (locus YGL253W, strain hxk2, active compounds read low)?
Answer: 0.993

Question: What about the normalized growth (locus YGR078C, strain PAC10, active compounds read low) of the same compound?
Answer: 0.974

Question: What about the normalized growth (locus YGR135W, strain pre9, active compounds read low) of the same compound?
Answer: 0.966

Question: What about the normalized growth (locus YGR229C, strain SMI1, active compounds read low) of the same compound?
Answer: 0.998

Question: And the normalized growth (locus YGR252W, strain gcn5, active compounds read low)?
Answer: 1.03

Question: And the normalized growth (locus YHR013C, strain ard1, active compounds read low)?
Answer: 0.998

Question: And the normalized growth (locus YHR027C, strain rpn1, active compounds read low)?
Answer: 0.989

Question: And the normalized growth (locus YHR030C, strain SLT2, active compounds read low)?
Answer: 0.95 and 1.05

Question: What about the normalized growth (locus YHR079C, strain IRE1 (second series), active compounds read low) of the same compound?
Answer: 0.951

Question: What about the normalized growth (locus YHR079C, strain IRE1, active compounds read low) of the same compound?
Answer: 1.03

Question: And the normalized growth (locus YHR094C, strain hxt1, active compounds read low)?
Answer: 0.948

Question: And the normalized growth (locus YHR129C, strain ARP1, active compounds read low)?
Answer: 0.963

Question: What about the normalized growth (locus YHR142W, strain chs7, active compounds read low) of the same compound?
Answer: 0.986

Question: And the normalized growth (locus YHR200W, strain rpn10, active compounds read low)?
Answer: 0.951

Question: What about the normalized growth (locus YIL066C, strain RNR3, active compounds read low) of the same compound?
Answer: 0.929

Question: What about the normalized growth (locus YIL073C, strain SPO22, active compounds read low) of the same compound?
Answer: 0.941

Question: And the normalized growth (locus YIL125W, strain kgd1, active compounds read low)?
Answer: 0.948

Question: And the normalized growth (locus YIR030C, strain dcg1, active compounds read low)?
Answer: 0.944

Question: And the normalized growth (locus YJL092W, strain hpr5, active compounds read low)?
Answer: 0.999

Question: And the normalized growth (locus YJL095W, strain BCK1 (second series), active compounds read low)?
Answer: 0.995

Question: What about the normalized growth (locus YJL095W, strain BCK1, active compounds read low) of the same compound?
Answer: 0.961 and 1.05

Question: What about the normalized growth (locus YJL115W, strain asf1, active compounds read low) of the same compound?
Answer: 0.991

Question: And the normalized growth (locus YJL129C, strain trk1, active compounds read low)?
Answer: 0.964

Question: What about the normalized growth (locus YJL134W, strain LCB3, active compounds read low) of the same compound?
Answer: 0.961

Question: And the normalized growth (locus YJL154C, strain vps35, active compounds read low)?
Answer: 0.998

Question: And the normalized growth (locus YJL164C, strain tpk1, active compounds read low)?
Answer: 0.979

Question: What about the normalized growth (locus YJL166W, strain qcr8, active compounds read low) of the same compound?
Answer: 0.975

Question: What about the normalized growth (locus YJL168C, strain set2, active compounds read low) of the same compound?
Answer: 0.949

Question: And the normalized growth (locus YJL187C, strain SWE1 (second series), active compounds read low)?
Answer: 0.958

Question: What about the normalized growth (locus YJL187C, strain SWE1, active compounds read low) of the same compound?
Answer: 0.995

Question: What about the normalized growth (locus YJR043C, strain POL32, active compounds read low) of the same compound?
Answer: 0.966

Question: What about the normalized growth (locus YJR066W, strain TOR1, active compounds read low) of the same compound?
Answer: 0.975

From PubChem BioAssay AID1159580 (chemical genetic matrix, 2015)
